# Many of the other results were omitted from the sample, so hits are more common in it than they were.
# RE007 growth inh = qHTS Assay for Inhibitors of the HIV-1 protein Vpr; 0.21% of 360,000 active; S. pombe RE007 Vpr strain, BacTiter-Glo ATP luminescence, 24 h; AID 651644, 2012; Potency, µM (highest dose often 92.2 µM), inactives show at the top dose activity change, negative = less growth, hits mostly inhibitors; active = well fitted falling curve with a large enough effect; inconclusive = small, poorly fitted or top-dose-only effect; inactive = no such curve, though single readings can be large or run the other way; also: potency is read from the fitted curve at half-maximal effect; % is scaled to controls: 0 for no effect and ±100 for the full control effect; nearly all actives have a fitted effect of over 50% in size
#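 Fission yeast RE007 carrying one integrated HIV-1 vpr copy, seeded at OD 0.01 in PMG+AL medium with 23 nL pinned compound. Grown 24 h at 30 degrees; viability read by BacTiter-Glo luminescence after 5 min.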
# Shiga inhibitor = A qHTS for Small Molecule Inhibitors of Shiga Toxin. Vero cells, Shiga toxin protein synthesis inhibition reporter. inhibition, % at 38.7 µM. 9.2% of 290,000 active; in the data active = inhibition mostly above about 28%, no sharp cut-off; inactive = mostly below about 43%; also: 0% is about no effect
# TbPYK inhibitor = qHTS of Trypanosoma Brucei Inhibitors. pyruvate kinase (Trypanosoma brucei), Q57TT1. TbPYK enzyme, Kinase-Glo Plus ATP luminescence, 45 min. Potency, µM (series often up to 76.8 µM), for inactives: at the top dose activity, negative = inhibition, usual class: inhibitors. 0.12% of 410,000 active; also: potency is read from the fitted curve at half-maximal effect; % is scaled to controls: 0 for no effect and ±100 for the full control effect; nearly all actives have a fitted effect of over 50% in size
#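 Luminescence from Kinase-Glo Plus, added after a 45-minute room-temperature reaction, served as the end-point read-out. The enzyme and substrate were preincubated with compound before ADP (130 uM final) initiated turnover. Concentration-effect curves came from normalized qHTS data.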
# LmPK inhibitor = qHTS Assay for Inhibitors of Leishmania Mexicana Pyruvate Kinase (LmPK). Q27686. purified LmPK, Kinase-Glo ATP luminescence, 1 h. Potency, µM (titrated, usually from 57.5 µM), without a hit: top-dose activity change, negative = inhibition, usual class: inhibitors. 0.37% of 290,000 active. AID 1721, 2009; also: potency is read from the fitted curve at half-maximal effect; % is scaled to controls: 0 for no effect and ±100 for the full control effect
#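 Purified LmPK (0.1 nM) converted ADP (0.1 mM) to ATP with PEP (0.5 mM) in imidazole buffer pH 7.2 with KCl and MgCl2, 1 h at room temperature. ATP was read by Kinase-Glo luminescence; data normalized to uninhibited and no-enzyme controls.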
# Giardia FBPA inh = qHTS Assay for Inhibitors of Fructose-1,6-bisphosphate Aldolase from Giardia Lamblia | A8B2U2 | purified Giardia FBPA | Potency, µM (doses to about 59.6 µM), for inactives: at the top dose activity, negative = inhibition, hits mostly inhibitors | 0.71% of 290,000 active; also: potency is read from the fitted curve at half-maximal effect; % is scaled to controls: 0 for no effect and ±100 for the full control effect; nearly all actives have a fitted effect of over 55% in size
# Target sequence (A8B2U2 whole entry, looked up): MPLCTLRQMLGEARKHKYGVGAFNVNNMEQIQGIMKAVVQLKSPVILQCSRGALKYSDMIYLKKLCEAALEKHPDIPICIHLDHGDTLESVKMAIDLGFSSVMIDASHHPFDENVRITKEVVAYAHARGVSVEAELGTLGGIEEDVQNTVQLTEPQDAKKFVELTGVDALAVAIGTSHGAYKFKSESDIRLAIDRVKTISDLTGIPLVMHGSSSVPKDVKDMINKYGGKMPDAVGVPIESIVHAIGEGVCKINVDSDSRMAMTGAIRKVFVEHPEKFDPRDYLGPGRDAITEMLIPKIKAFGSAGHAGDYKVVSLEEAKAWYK
#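 40 nM FBPA preincubated 10 min at RT with compound (up to 57.5 uM final), then substrate plus GAPDH/TPI/NAD/arsenate coupling and diaphorase/resazurin added. Fluorescence read after 20 min at RT, 525/598 nm.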
# CHX counter = Cycloheximide Counterscreen for Small Molecule Inhibitors of Shiga Toxin | 12% of 300,000 active | cell reporter, cycloheximide protein synthesis inhibition counterscreen | max response, %; in the data active = max response mostly above about 13%, no sharp cut-off; inactive = mostly below about 14%; also: read at 38.3 µM for the half of the compounds with a filed dose; 0% is about no effect
# An asterisk follows results filed as active; ? = inconclusive; / = no result shown; [ ] = remark or other dose. Unless noted, calls follow the shape of the dose curve; as a rule, active = well fitted curve in the direction sought with a large enough effect; inconclusive = small, poorly fitted or top-dose-only effect, or another doubt; inactive = no such curve, though single readings can be large; an effect the other way counts as inactive or inconclusive.
SMILES,RE007 growth inh,Shiga inhibitor,TbPYK inhibitor,LmPK inhibitor,Giardia FBPA inh,CHX counter
N#C/C(=C\c1ccc[nH]1)C(=O)Nc1ccccc1[N+](=O)[O-],-5%,67*,-6%,-17%,/,22*
O=C(Nc1ccc([N+](=O)[O-])cc1)c1ccccc1F,-9%,117*,2%,10%,1%,39*
CCCCNC(=O)C1CC(=O)N(CCc2ccc(C)cc2)C1 (stereo unspecified),16%,-8,0%,7%,4%,-7
COc1ccc(OC)c(NC(=O)Nc2nnc(COCCO)s2)c1,0%,/,-8%,/,/,/
CN1CCc2c(sc(/N=C/c3cc(Cl)ccc3O)c2C#N)C1,?,101*,-19%,-12%,-13%,52*
CC(C)N1CC(COc2ccc(Br)cc2)OC1=O (stereo unspecified),15%,3,0%,0%,-6%,11
O=C1c2ccccc2C(Nc2cccnc2)N1Cc1ccc2c(c1)OCO2 (stereo unspecified),-7%,-12,1%,0%,6%,-6
O=C(N/N=C/c1cn(-c2cccs2)nc1-c1ccccc1)c1ccccc1Cl,-6%,102*,-5%,0%,3%,21*
COc1ccc(CCCNC(=O)C2Cc3c(-c4cccc(C(C)=O)c4)ccnc3O2)cc1 (stereo unspecified),-9%[18.4 µM],/,3%,/,/,/
N#C/C(=C\c1ccccc1O)C(=O)Nc1ccccn1,2%,82*,3%,4%,-3%,21*
CCOC(=O)C1(Cc2ccccc2)CCN(Cc2ccc3c(c2)OCCO3)CC1,-5%,-7,-4%,2%,-19%,-2
CCOc1cc(C(=S)N2CCCC2)ccc1OC,-3%,-6,3%,5%,-13%,-2
CCOc1cc(CNc2ccc3c(c2)OCCO3)cc(Br)c1OC,-26%,6,-10%,2%,-11%,11
O=C(NCCc1c[nH]c2ccccc12)c1cc(Cl)c2c(c1)OCO2,-5%,96*,-1%,3%,-10%,48*
CCCS(=O)(=O)NC(=O)C1(C)CCCN(C(=O)COc2ccccc2)C1 (stereo unspecified),9%,/,0%,/,/,/
CC1Cc2ccccc2N1Cc1cccc([N+](=O)[O-])c1 (stereo unspecified),-4%,-8,-1%,-4%,6%,9
COc1cc(CC(=O)Nc2ccc3c(c2)CCC3)cc(OC)c1OC,-11%,2,-5%,3%,-2%,-6
Cc1cccc(NC(=O)Nc2ccc(Br)cc2)n1,-11%,59*,1%,3%,5%,29*
O=[N+]([O-])c1cc2c(cc1/C=N/NS(=O)(=O)c1ccc(Br)cc1)OCO2,-13%,-9,?,-1%,-1%,-8
CCCCC(=O)NCc1ccccc1Cl,19%,52,5%,0%,17%,23*
O=C(O)Cc1coc2cc3c(cc12)CCC3,12%,-7,-2%,2%,7%,-1
CC(=O)NCc1ccc(C(=O)O)cc1,-9%,2,4%,-1%,-1%,-4
COC(=O)/C=C1\C(=O)N(c2nc3ccc(OC)cc3s2)C(=S)N1c1ccc(F)cc1,/,-10,/,3%,5%,1
C(#CCN1CCCC1)CC(c1ccccc1)c1ccccc1,-17%,-12,1%,-2%,1%,-2
CC(C)(C)C(=O)OCc1nc(-c2ccc3c(c2)OCCO3)cs1,-23%,114*,-6%,-13%,-2%,54*
SMILES,RE007 growth inh,Shiga inhibitor,TbPYK inhibitor,LmPK inhibitor,Giardia FBPA inh,CHX counter
COc1ccccc1N1CCN(/N=C\c2sccc2C)CC1,-16%,99*,-1%,-5%,3%,38
O=C(CSc1nc2ccccc2n1CCc1ccccc1)c1ccc(O)c(O)c1,3%,16,?,17%,?,12*
Cc1cccc(C=Nc2ccc3c(c2)oc2ccccc23)c1O,-25%,98*,1%,-9%,-3%,62*
CC(=O)c1cc2c(C)c(C(=O)c3ccccc3)oc2cc1O,-6%,79*,7%,-2%,7%,45*
CCN(C(=O)COC(=O)c1cc(-c2ccc3cc(OC)ccc3c2)nc2ccccc12)C1CCS(=O)(=O)C1 (stereo unspecified),/,43*,/,-7%,0%,30*
Cc1ccc(-n2nnnc2-c2nc3ccccc3s2)cc1,36%,51*,-1%,3%,9%,15*
CCc1ccc(CN(C(=O)c2cc3ccccc3oc2=O)C2CCS(=O)(=O)C2)cc1 (stereo unspecified),14%,72*,-8%,-21%,/,27*
CCC(C)(C(=O)NC1CCCCC1)N(Cc1ccco1)C(=O)CNC(=O)c1ccccc1 (stereo unspecified),6%,13,5%,-7%,7%,31*
COc1cccc(C(=O)NCC(=O)N2CCC(C)CC2)c1,1%,35,-1%,-4%,10%,25*
CC(C)c1cc(C(=O)NCCc2ccccc2)no1,-18%,72*,0%,0%,1%,47*
Cc1ccc2[nH]cc(CCNC(=O)c3ccc4c(c3)OCO4)c2c1,4%,2,0%,5%,4%,2
O=C(c1ccccc1)C1C(c2ccccc2)C1[N+](=O)[O-] (stereo unspecified),11%,20,3%,7%,1%,-2
Cc1cccc(NC(=O)CSc2ncnc3sc(C)cc23)c1,1%,36,3%,0%,4%,4
CCOc1ccc(Nc2nc(N)c([N+](=O)[O-])c(NCc3ccccc3)n2)cc1,-7%,34,-2%,2%,-6%,19*
COc1cccc(NS(=O)(=O)c2ccc3[nH]cc(C(=O)NC(C)c4ccccc4)c(=O)c3c2)c1 (stereo unspecified),/,5,5%,/,/,51
O=C(O)c1cccc(NC(=S)NC(NC(=O)c2ccccc2[N+](=O)[O-])C(Cl)(Cl)Cl)c1 (stereo unspecified),11%,22,-18%,7%,9%,7
COc1ccc(C(=O)c2c[nH]c(C(=O)N=CN(C)C)c2)cc1,-17%,42*,-2%,1%,-1%,20*
Cc1ccc(-c2cc(C(=O)Nc3ccc(S(=O)(=O)Nc4ncccn4)cc3)[nH]n2)c(O)c1C,-15%,-3,4%,6%,4%,1
CC(C)N1CCN(C(=O)c2ccc(NC(=O)c3ccc(Br)o3)cc2)CC1,4%,/,-4%,/,/,/
